Reference: the supplement of paper PMC12669032

Key:
Assay in all cases: growth AUC relative to DMSO control (median of replicates) (fraction); higher = more growth (less inhibition), active = hit call of the paper
Conditions in all cases: 20 µM; 24 h;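 active = AUC reduced over 20% with Padj below 0.05 in at least 2 of 3 replicates; inactive = otherwise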
Akkermansia muciniphila = system: Akkermansia muciniphila
Summary of the method: (§1)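 Gut bacterial monocultures were grown anaerobically at 37 °C in mGAM from a starting OD600 of 0.05 with 20 µM compound (1% DMSO), in round-bottom 96-well plates under pierced gas-permeable seals, and OD600 was read hourly for 24 h. With the minimum OD set to 0, area under the growth curve was normalised to the plate median of solvent-only wells, or to row and column medians on the industrial chemical plate. Each value is the median of three biological replicates grown on separate days.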

Bacteroides caccae = system: Bacteroides caccae
Summary of the method: as §1

Bacteroides clarus = system: Bacteroides clarus
Summary of the method: as §1

Bacteroides dorei = system: Bacteroides dorei
Summary of the method: as §1

Bacteroides stercoris = system: Bacteroides stercoris
Summary of the method: as §1

[1] = system: Bacteroides thetaiotaomicron
Summary of the method: as §1

Bacteroides uniformis = system: Bacteroides uniformis
Summary of the method: as §1

[2] = system: Bifidobacterium longum subsp. longum
Summary of the method: as §1

Clostridium difficile = system: Clostridium difficile
Summary of the method: as §1

Collinsella aerofaciens = system: Collinsella aerofaciens
Summary of the method: as §1

Coprococcus comes = system: Coprococcus comes
Summary of the method: as §1

Escherichia coli ED1a = system: Escherichia coli ED1a
Summary of the method: as §1

Escherichia coli IAI1 = system: Escherichia coli IAI1
Summary of the method: as §1

Eubacterium rectale = system: Eubacterium rectale
Summary of the method: as §1

[3] = system: Fusobacterium nucleatum subsp. animalis
Summary of the method: as §1

Lactobacillus gasseri = system: Lactobacillus gasseri
Summary of the method: as §1

Lactobacillus paracasei = system: Lactobacillus paracasei
Summary of the method: as §1

Odoribacter splanchnicus = system: Odoribacter splanchnicus
Summary of the method: as §1

[4] = system: Parabacteroides distasonis
Summary of the method: as §1

Parabacteroides merdae = system: Parabacteroides merdae
Summary of the method: as §1

Measured: growth AUC

CN(C)NC(=O)CCC(=O)O
inactive: Akkermansia muciniphila 0.948 | Bacteroides caccae 1 | Bacteroides clarus 1.01 | Bacteroides dorei 1.04 | Bacteroides stercoris 1.01 | [1] 0.998 | Bacteroides uniformis 0.992 | [2] 1.01 | Clostridium difficile 0.991 | Collinsella aerofaciens 1 | Coprococcus comes 0.998 | Escherichia coli ED1a 0.988 | Escherichia coli IAI1 1.01 | Eubacterium rectale 0.926 | [3] 0.956 | Lactobacillus gasseri 1.01 | Lactobacillus paracasei 1.02 | Odoribacter splanchnicus 0.989 | [4] 1.03 | Parabacteroides merdae 1.02

CCOP(=O)(SC(C)CC)SC(C)CC (stereo not given)
inactive: Akkermansia muciniphila 0.94 | Bacteroides caccae 1.01 | Bacteroides clarus 0.962 | Bacteroides dorei 1.02 | Bacteroides stercoris 0.949 | [1] 0.993 | Bacteroides uniformis 0.981 | [2] 0.97 | Clostridium difficile 0.982 | Collinsella aerofaciens 0.933 | Coprococcus comes 1.01 | Escherichia coli ED1a 1.01 | Escherichia coli IAI1 0.987 | Eubacterium rectale 1.1 | [3] 0.983 | Lactobacillus gasseri 1.04 | Lactobacillus paracasei 0.989 | Odoribacter splanchnicus 0.933 | [4] 0.95 | Parabacteroides merdae 0.975

COP1(=S)OCc2ccccc2O1 (stereo not given)
inactive: Akkermansia muciniphila 1.01 | Bacteroides caccae 0.973 | Bacteroides clarus 0.979 | Bacteroides dorei 0.999 | Bacteroides stercoris 1.02 | [1] 0.993 | Bacteroides uniformis 0.986 | [2] 0.972 | Clostridium difficile 0.97 | Collinsella aerofaciens 1.04 | Coprococcus comes 1 | Escherichia coli ED1a 0.991 | Escherichia coli IAI1 1 | Eubacterium rectale 1.08 | [3] 1.12 | Lactobacillus gasseri 0.945 | Lactobacillus paracasei 0.997 | Odoribacter splanchnicus 1.04 | [4] 1.05 | Parabacteroides merdae 0.999

CCC(C)c1ccccc1OC(=O)NC (stereo not given)
inactive: Akkermansia muciniphila 0.869 | Bacteroides caccae 1.03 | Bacteroides clarus 0.975 | Bacteroides dorei 1.01 | Bacteroides stercoris 0.961 | [1] 0.981 | Bacteroides uniformis 0.978 | [2] 0.976 | Clostridium difficile 1 | Collinsella aerofaciens 0.986 | Coprococcus comes 1.01 | Escherichia coli ED1a 0.968 | Escherichia coli IAI1 0.974 | Eubacterium rectale 0.964 | [3] 0.998 | Lactobacillus gasseri 1.07 | Lactobacillus paracasei 0.918 | Odoribacter splanchnicus 1.08 | [4] 1.03 | Parabacteroides merdae 0.986

Cc1nc(N(C)C=O)nc(OC(=O)N(C)C)c1C
inactive: Akkermansia muciniphila 1.01 | Bacteroides caccae 0.986 | Bacteroides clarus 0.998 | Bacteroides dorei 0.985 | Bacteroides stercoris 0.955 | [1] 0.977 | Bacteroides uniformis 0.971 | [2] 1 | Clostridium difficile 0.963 | Collinsella aerofaciens 0.992 | Coprococcus comes 0.995 | Escherichia coli ED1a 0.975 | Escherichia coli IAI1 0.954 | Eubacterium rectale 1.03 | [3] 1.06 | Lactobacillus gasseri 0.976 | Lactobacillus paracasei 0.985 | Odoribacter splanchnicus 0.981 | [4] 1.04 | Parabacteroides merdae 0.982

S=C1NCCN1
inactive: Akkermansia muciniphila 1.05 | Bacteroides caccae 0.998 | Bacteroides clarus 0.998 | Bacteroides dorei 1.06 | Bacteroides stercoris 1.13 | [1] 1.01 | Bacteroides uniformis 1.03 | [2] 0.947 | Clostridium difficile 1.05 | Collinsella aerofaciens 1.02 | Coprococcus comes 1.02 | Escherichia coli ED1a 1.01 | Escherichia coli IAI1 1.01 | Eubacterium rectale 1.04 | [3] 1.08 | Lactobacillus gasseri 1.02 | Lactobacillus paracasei 0.923 | Odoribacter splanchnicus 1.04 | [4] 1.05 | Parabacteroides merdae 1.04

CC1(C)CN=C(NN=C(/C=C/c2ccc(C(F)(F)F)cc2)/C=C/c2ccc(C(F)(F)F)cc2)NC1
inactive: Akkermansia muciniphila 0.911 | Bacteroides caccae 0.961 | Bacteroides clarus 0.979 | Bacteroides dorei 1.03 | Bacteroides stercoris 0.902 | [1] 1.03 | Bacteroides uniformis 0.991 | [2] 0.998 | Clostridium difficile 0.972 | Collinsella aerofaciens 1.09 | Coprococcus comes 1 | Escherichia coli ED1a 0.992 | Escherichia coli IAI1 1.04 | Eubacterium rectale 1.04 | [3] 1.06 | Lactobacillus gasseri 0.935 | Lactobacillus paracasei 0.903 | Odoribacter splanchnicus 1.04 | [4] 1.06 | Parabacteroides merdae 0.989

CC1(C)C(C=C(Cl)Cl)[C@@H]1C(=O)O[C@@H](C#N)c1ccc(F)c(Oc2ccccc2)c1 (stereo not given in full)
inactive: Akkermansia muciniphila 0.998 | Bacteroides caccae 0.986 | Bacteroides clarus 1.01 | Bacteroides dorei 1.01 | Bacteroides stercoris 0.992 | [1] 1 | Bacteroides uniformis 0.976 | [2] 0.983 | Clostridium difficile 0.996 | Collinsella aerofaciens 0.96 | Coprococcus comes 0.984 | Escherichia coli ED1a 0.956 | Escherichia coli IAI1 1 | Eubacterium rectale 1 | [3] 0.878 | Lactobacillus gasseri 0.823 | Lactobacillus paracasei 0.99 | Odoribacter splanchnicus 1.01 | [4] 1.03 | Parabacteroides merdae 0.991
